Results filed as inconclusive are left out. A number with no mark means an inactive call. Activity calls are given as the source filed them. Calls follow the shape of the full dose curve.
% is scaled to controls: 0 for no effect and ±100 for the full control effect; potency is read from the fitted curve at half-maximal effect.

This assay is described as follows: VSVG counterscreen qHTS to identify inhibitors of SARS-CoV-2 cell entry (AID 1645847). Also: nearly all actives have a fitted effect of over 65% in size. To be noted: VSV-G pseudotyped particle entry, luciferase; series mostly up to 57.2 µM; activity change, negative = inhibition: at the top concentration. In outline:
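Luminescence from a luciferase reporter, normalised to bald particle and VSV-G pseudotyped particle wells, is the read-out. Cells are HEK293 expressing human ACE2, exposed to compound 1 h before a 48 h particle infection at 37 °C.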
A general note: The purpose of a counterscreen is to sort out artefacts and off-target activity.
As to `COC(=O)N[C@H](C(=O)N1CCC[C@H]1c1ncc(-c2ccc(-c3ccc(-c4cnc([C@@H]5CCCN5C(=O)[C@@H](NC(=O)OC)C(C)C)[nH]4)cc3)cc2)[nH]1)C(C)C`, the Potency was 1.71 µM (active).

Turning to `CC(C)(C)NCC(O)COc1ccccc1C1CCCC1` (stereo not drawn), the Potency was 12.1 µM (active).

With `O=C1[C@@H]2[C@H]3CC[C@H](C3)[C@@H]2C(=O)N1C[C@@H]1CCCC[C@H]1CN1CCN(c2nsc3ccccc23)CC1`, the Potency is 3.04 µM (active). The same measure, in the same setting: the value for `Cc1cncc(CN2CCC(=C3c4ccc(Cl)cc4CCc4cccnc43)CC2)c1` was 27.1 µM (active). The same measure, in the same setting: the same measure for `CCN1CCN(Cc2ccc(Nc3ncc(F)c(-c4cc(F)c5nc(C)n(C(C)C)c5c4)n3)nc2)CC1`: 6.81 µM (active). As for `CCCN1C[C@H](C)[C@@H](O)[C@](C)(O)[C@@H](CC)OC(=O)[C@H](C)[C@@H](O[C@H]2C[C@@](C)(OC)[C@@H](O)[C@H](C)O2)C(C)[C@@H](O[C@@H]2O[C@H](C)C[C@H](N(C)C)[C@H]2O)[C@](C)(O)C[C@H]1C` (stereo partly drawn), the “activity change, negative = inhibition” value is -20.2%.

On to `[2H]C([2H])([2H])C(O)([C@@H](C)/C=C/[C@@H](C)[C@H]1CC[C@H]2/C(=C/C=C3C[C@@H](O)C[C@H](O)C3)CCC[C@]12C)C([2H])([2H])[2H]`, for which the Potency is 3.83 µM (active). As to `CC(CN1c2ccccc2Sc2cccnc21)N(C)C` (stereo not drawn), the Potency was 24.1 µM (active).

The values above are taken from PubChem BioAssay (NCATS).
